Inconclusive results are not listed. Calls of active or inactive are those of the source. Unless noted, calls follow the shape of the dose curve; as a rule, active = well fitted curve in either direction with a large enough effect (not every such curve was filed as active); inconclusive = small, poorly fitted or top-dose-only effect, or another doubt; inactive = flat fitted curve, though single readings scatter.
How the values were obtained:
[1] = AP1 Signaling Pathway (AID 357); conditions: ME-180 (cervical carcinoma) AP-1-bla reporter, EGF-induced, beta-lactamase ratio, 5 h; at 17.2 µM (top of the series) unless noted;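 also: ME-180 reporter cells stimulated with EGF at its EC50 level; % is scaled to controls: 0 for no effect and ±100 for the full control effect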
Outline: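 Titration-series screen for positive or negative modulators of EC50 EGF-induced signaling in ME-180 cells carrying an AP-1-driven beta-lactamase reporter. After 5 hours at 37 degrees Celsius, CCF4 460nm/530nm emission ratio gave %Activity; AC50 values derived.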

[2] = NFAT Signaling Pathway (AID 444); conditions: Jurkat NFAT-bla M1, carbachol, beta-lactamase ratio, 5 h; at 17.2 µM (top of the series) unless noted;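 also: carbachol stimulus at about its EC50 of 1 µM final; % is scaled to controls: 0 for no effect and ±100 for the full control effect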
Outline: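 Jurkat cells with NFAT-driven β-lactamase reporter and co-expressed M1 receptor, stimulated with carbachol (final 1 uM, ~EC50), compound titration, 5 h at 37 °C. CCF4 loaded 1 h at RT; 460/530 nm ratio gave %activity and AC50.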

[3] = Stat Signaling Pathway (AID 446);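 also: ME-180 cervical cancer cells given 40 pM IL-6 alongside compound; SIE-controlled beta-lactamase reporter measured as 460/530 nm FRET emission ratio; % is scaled to controls: 0 for no effect and ±100 for the full control effect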
Outline: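 Compound effects on IL-6-induced STAT reporter activity were measured in ME-180 cells. After overnight culture, cells were co-treated with 40 pM IL-6 for 5 hrs before beta-lactamase substrate loading at room temperature.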

[4] = molecular target: Glucocorticoid receptor (Homo sapiens) (UniProt P04150); experiment: GR-GFP Redistribution (AID 450;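 active = compounds whose dose series gives a full or clear partial fitted curve of increased nuclear translocation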; also: potency is read from the fitted curve at half-maximal effect); conditions: U2OS GR-GFP nuclear translocation, laser cytometry, 2 h
Glucocorticoid receptor (Homo sapiens), sequence (P04150 whole entry, looked up): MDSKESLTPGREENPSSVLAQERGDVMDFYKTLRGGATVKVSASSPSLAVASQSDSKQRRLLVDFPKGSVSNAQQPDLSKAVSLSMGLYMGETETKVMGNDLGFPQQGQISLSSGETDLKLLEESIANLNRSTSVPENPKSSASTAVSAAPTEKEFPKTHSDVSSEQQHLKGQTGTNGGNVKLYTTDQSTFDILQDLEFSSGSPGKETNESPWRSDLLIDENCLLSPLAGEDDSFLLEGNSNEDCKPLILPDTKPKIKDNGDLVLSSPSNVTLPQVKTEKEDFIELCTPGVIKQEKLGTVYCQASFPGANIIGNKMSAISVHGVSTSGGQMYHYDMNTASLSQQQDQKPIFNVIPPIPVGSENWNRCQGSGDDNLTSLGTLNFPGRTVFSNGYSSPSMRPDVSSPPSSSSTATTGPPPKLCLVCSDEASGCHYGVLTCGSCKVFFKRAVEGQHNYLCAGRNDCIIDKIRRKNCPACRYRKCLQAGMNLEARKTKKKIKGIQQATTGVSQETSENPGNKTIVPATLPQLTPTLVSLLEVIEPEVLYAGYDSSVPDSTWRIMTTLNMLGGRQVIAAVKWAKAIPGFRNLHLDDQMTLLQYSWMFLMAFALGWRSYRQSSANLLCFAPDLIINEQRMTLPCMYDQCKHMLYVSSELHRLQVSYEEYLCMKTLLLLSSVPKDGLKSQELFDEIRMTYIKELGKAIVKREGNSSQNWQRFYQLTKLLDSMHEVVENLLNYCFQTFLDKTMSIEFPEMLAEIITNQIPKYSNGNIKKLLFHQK

OC(c1ccc(F)cc1)C(c1ccccc1)N1CCOCC1 (stereo not given)
inactive: activity change, negative = inhibition [1] -21.7% | activity change, negative = inhibition [2] -1.44% | outcome [3] | Potency [4] > 20.6 µM

CN(C)CCOC(=O)c1cn(Cc2ccccc2)c2ccccc12
inactive: activity change, negative = inhibition [1] 16% | activity change, negative = inhibition [2] -13.6% | outcome [3] | Potency [4] > 20.6 µM

CCOc1ccc(Cc2c(O)[nH]c(=O)[nH]c2=O)cc1
inactive: activity change, negative = inhibition [1] -3.54% | activity change, negative = inhibition [2] 3.49% | outcome [3] | Potency [4] > 20.6 µM

O=c1c(C=NCCN2CCNCC2)c(O)n(C2CCCCC2)c(=O)n1C1CCCCC1
inactive: activity change, negative = inhibition [1] 4.2% | activity change, negative = inhibition [2] 18.3% | outcome [3] | Potency [4] > 20.6 µM

CCCCNC(=O)Nc1ccc(C(O)(C(=O)OCC)C(F)(F)F)cc1 (stereo not given)
inactive: activity change, negative = inhibition [1] -5.83% | activity change, negative = inhibition [2] 30% | outcome [3] | Potency [4] > 20.6 µM

O=c1[nH]c(=O)n(CCc2ccccc2)c(O)c1C=NCCCn1ccnc1
inactive: activity change, negative = inhibition [1] -11% | activity change, negative = inhibition [2] -27.5% | outcome [3] | Potency [4] > 20.6 µM

CCOc1ccc(-n2c(O)c(C=NCCN3CCNCC3)c(=O)[nH]c2=O)cc1
inactive: activity change, negative = inhibition [1] 9.57% | activity change, negative = inhibition [2] 0.77% | outcome [3] | Potency [4] > 20.6 µM

Cn1c(O)c(C=NCCCNC2CCCCC2)c(=O)n(C)c1=O
inactive: activity change, negative = inhibition [1] 3.35% | activity change, negative = inhibition [2] -13.3% | outcome [3] | Potency [4] > 20.6 µM

CC(=O)OC1(c2ccc(C)cc2)CN2CCC1c1ccccc12 (stereo not given)
inactive: activity change, negative = inhibition [1] 7.68% | activity change, negative = inhibition [2] -10.3% | outcome [3] | Potency [4] > 20.6 µM

COc1ccc(Cn2c(O)c(C=NCCN3CCOCC3)c(=O)[nH]c2=O)cc1
inactive: activity change, negative = inhibition [1] -6.69% | activity change, negative = inhibition [2] -3.63% | outcome [3] | Potency [4] > 20.6 µM

COC(=O)C(c1ccccc1)N1CCCCCC1 (stereo not given)
inactive: activity change, negative = inhibition [1] 17.9% | activity change, negative = inhibition [2] -19.7% | outcome [3] | Potency [4] > 20.6 µM

CCCCOCCCn1c(N)c(C(=O)OC(C)COC)c2nc3ccccc3nc21 (stereo not given)
inactive: activity change, negative = inhibition [1] -11.7% | activity change, negative = inhibition [2] 29.2% | outcome [3] | Potency [4] > 20.6 µM

CC(=C1C(=O)c2ccccc2C1=O)N1CCN(CCN=Cc2c(O)n(C)c(=O)n(C)c2=O)CC1
inactive: activity change, negative = inhibition [1] -15.2% | activity change, negative = inhibition [2] -5.34% | outcome [3] | Potency [4] > 20.6 µM

CC(=O)C1(c2ccccc2)CCNCC1
inactive: activity change, negative = inhibition [1] 6.36% | activity change, negative = inhibition [2] -17.3% | outcome [3] | Potency [4] > 20.6 µM

CCCCSP1(=S)NCCCN1
inactive: activity change, negative = inhibition [1] -7.63% | activity change, negative = inhibition [2] -2.25% | outcome [3] | Potency [4] > 20.6 µM

Source: PubChem BioAssay (NCATS)
